Test results: PubChem BioAssay AID568 (Sanford-Burnham Center for Chemical Genomics, 2006)
Fewer than 10 of roughly 83,000 compounds were called active. No rule for the calls is given here. The list is a sample of the results. Entries with a potency or affinity are not part of this list.

The molecules below were run against Heat shock cognate 71 kDa protein (Homo sapiens) (UniProt P11142) (assay: small molecules displacing fluorescent ligand from Hsc70 – biochemical, fluorescence polarization, primary screen (AID 568)). Details: mP, at 20 µM, hits give high values.
Heat shock cognate 71 kDa protein (Homo sapiens), sequence (P11142 whole entry, looked up): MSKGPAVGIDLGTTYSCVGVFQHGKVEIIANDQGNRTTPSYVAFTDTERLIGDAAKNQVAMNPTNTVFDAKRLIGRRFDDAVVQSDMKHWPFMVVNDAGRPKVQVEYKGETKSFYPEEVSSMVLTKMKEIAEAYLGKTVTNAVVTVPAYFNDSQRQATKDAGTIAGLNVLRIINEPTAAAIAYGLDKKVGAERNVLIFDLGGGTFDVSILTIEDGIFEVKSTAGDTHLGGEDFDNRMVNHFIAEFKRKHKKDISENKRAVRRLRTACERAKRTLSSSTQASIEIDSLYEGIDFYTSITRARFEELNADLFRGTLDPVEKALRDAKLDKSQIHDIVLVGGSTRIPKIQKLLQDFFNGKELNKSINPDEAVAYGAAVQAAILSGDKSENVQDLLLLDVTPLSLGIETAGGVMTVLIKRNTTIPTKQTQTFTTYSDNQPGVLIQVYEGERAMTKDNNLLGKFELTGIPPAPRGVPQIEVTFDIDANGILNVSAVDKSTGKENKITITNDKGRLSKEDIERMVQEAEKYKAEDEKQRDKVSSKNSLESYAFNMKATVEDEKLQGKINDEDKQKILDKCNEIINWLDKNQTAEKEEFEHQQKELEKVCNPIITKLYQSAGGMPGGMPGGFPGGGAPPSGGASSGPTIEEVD
Heat shock cognate 71 kDa protein (Homo sapiens), sequence (P11142 whole entry, looked up): as above

displacement, inactive:
O=C(Nc1cccc(Cl)c1N1CCCC1)c1cc2ccccc2o1 -2.4%
CCOC(=O)C1=NN(c2ccccc2)C2(S1)SC(C(C)=O)=C(C)N2c1ccccc1 (configuration not stated) 3.4%
Cc1noc(C)c1CSc1nnc2cc(C)c3ccccc3n12 -6.7%
Cc1ccc(C(=O)NCc2occc2C(=O)O)o1 2.4%
CCn1c2ccccc2c2nnc(SCC(=O)Nc3ncccn3)nc21 5.9%
COc1ccc(S(=O)(=O)NCC(=O)N(CC(=O)NCC2CCCO2)c2c(C)cccc2C)cc1 (configuration not stated) -3.5%
O=C(Nc1ccncc1)c1cc(F)cc(F)c1 3.6%
c1ccc2sc(N3CCN(Cc4nnnn4CC4CCCO4)CC3)nc2c1 (configuration not stated) 1.7%
Cn1c(SCc2ccc(F)cc2)nnc1-c1cccs1 -5%
CCOc1ccc(C(C#N)N2CCOCC2)cc1OC (configuration not stated) -4.5%
CCCCN(C(=O)c1cc(OC)c(OC)c(OC)c1)C1=CC2CCC(C1)N2C (configuration not stated) -2.2%
Cc1nn(-c2ccccn2)c2nc(-c3cccs3)cc(C(=O)N3CCOCC3)c12 0.1%
Cn1c(SCC(=O)NCc2ccc3c(c2)OCO3)nnc1-c1cccs1 -4.3%
COc1ccc(-c2nc(C)c(C(C)=O)n2O)cc1 3.1%
COC(=O)c1ccc(OCC(=O)c2ccccc2OC)cc1 2.4%
CCOC(=O)c1ccc2nc(NC(=O)c3cccs3)sc2c1 -11.3%
O=C(c1cccc(S(=O)(=O)N2CCCCC2)c1)N1CCN(S(=O)(=O)c2ccc(F)cc2)CC1 7.4%
N#Cc1ccccc1NC(=O)CSc1nnc(-c2ccccc2O)n1-c1ccccc1 -3.5%
CCN(CC)S(=O)(=O)c1cccc(C(=O)Nc2cccnc2)c1 4.9%
CCOC(=O)c1cccc(N2C(=O)C3C(C(=O)NC4CC4)C4(C)C=CC3(O4)C2C(=O)NC(C)(C)C)c1 (configuration not stated) 0.8%
COc1ccc(NC(=O)CSc2nc3ccccc3c(=O)n2CCNC(C)=O)cc1 1%
CC(C)c1ccc(-c2nnn(Cc3nc4ccccc4s3)n2)cc1 7.9%
CC1=C(C(=O)N2CCOCC2)C(c2cccs2)NC(=O)N1 (configuration not stated) 1.5%
Cc1c(NC2=NC(C)(C)Cc3ccccc32)c(=O)n(-c2ccccc2)n1C -0.6%
CCc1ccccc1NC(=O)N[C@@H](C)C(=O)O 4.3%
CCCCNC(=S)NNC(=O)c1ccco1 4%
CC1=C(C(=O)OC(C)C)C(c2c[nH]c3ccccc23)n2ncnc2N1 (configuration not stated) 4.3%
CNS(=O)(=O)c1cccc2cccnc12 5.1%
Cc1ccc(C)c(-n2c(SCC(=O)NCC3CCCO3)nnc2-c2ccoc2C)c1 (configuration not stated) -2.3%
O=C1C2C3C=CC(C3)C2C(=O)N1c1ccc2ccccc2n1 (configuration not stated) 6.3%
CCOC(=O)c1c(NC(=O)CSc2nnc(-c3cccnc3)o2)sc2c1CCC2 -5%
Cn1c(CNC(=O)c2cccs2)nnc1SCC(=O)Nc1ccc(Cl)cc1 1.1%
COc1ccc(Br)cc1CNC(=O)CCc1nc(-c2ccccc2F)no1 0%
COC(=O)c1[nH]nc2c1C(=O)N(C1CCCCC1)C2=O 2.9%
CCCC1CCC(C2=N/C(=C\c3ccc(OC)c(OC)c3)C(=O)O2)CC1 (configuration not stated) -5%
Cn1c(CCN2CCN(c3ccccc3)CC2)nc2cc(NC(=O)c3ccco3)ccc21 0.4%
O=C(COC(=O)c1cccnc1)c1ccc(Cl)c(Cl)c1 -1.2%
CCn1c(COc2ccccc2C)nnc1SCC(=O)CC(=O)Nc1ccccc1 2.2%
CN(Cc1ccccc1)C(=O)c1ccc2c(c1)OCCO2 0.2%
Cn1cc(S(=O)(=O)CC(=O)Nc2ccc3c(c2)OCCO3)c2ccccc21 7.1%
NC(=O)c1ccccc1N/C=C/C(=O)c1ccco1 5.3%
CCN1CCN(CCCNC(=O)C2CCCN(c3nnc(-n4cccc4)s3)C2)CC1 (configuration not stated) 7%
Cc1ccc2oc(=O)c3cnn(CC(=O)NCCN4CCOCC4)c3c2c1 2.8%
Cc1c(C(=O)O)oc2ccc(S(=O)(=O)NCc3ccccc3)cc12 -0.1%
COc1ccc(C(c2nnnn2Cc2cccs2)N2CCN(c3ccccc3F)CC2)cc1 (configuration not stated) -2.2%
CC(=O)NCCn1c(SCC(=O)NCCC2=CCCCC2)nc2ccccc2c1=O -4.3%
Cc1cc(C)cc(N(C(=O)c2ccc3c(c2)OCO3)C2C=CS(=O)(=O)C2)c1 (configuration not stated) -3.3%
CCN(CC)S(=O)(=O)c1ccc(-c2nnc(SCc3nnc(-c4ccc(C)cc4)o3)n2CC)cc1 -2.9%
CC(C)(C)C(=O)CNS(=O)(=O)c1ccc(S(=O)(=O)NC2CCCC2)cc1 2.7%
Cc1ccc(OC(C)C)c(CN(CCO)CCO)c1 -3.1%
COc1ccc(S(=O)(=O)N2CCSC2c2ccc(N)cc2)cc1 (configuration not stated) 2.5%
CSc1nn(CCc2ccncc2)c(=S)s1 -0.7%
COc1cc(NC(=O)c2cc(C)on2)cc(OC)c1OC 8%
N#C/C(=C\Nc1ccc2c(c1)OCCO2)c1nc2ccccc2[nH]1 -23.3%
CC(C)c1[nH]nc2c1C(Cc1ccccc1)C(C#N)=C(N)O2 (configuration not stated) 5.2%
COc1ccccc1N1CCN(C(=O)c2c(-c3ccccc3Cl)noc2C)CC1 -6.4%
CC(=O)Nc1ccc(S(=O)(=O)Nc2cccc(N(C)S(C)(=O)=O)c2)cc1 -0.7%
CCOc1ccc(S(=O)(=O)Nc2ccccc2SC)cc1 -1.7%
NC(=O)c1ccsc1NC(=O)COc1ccccc1 9.1%
COC(=O)c1c(NS(C)(=O)=O)sc2c1CCCC2 3.6%
COc1ccc(NC(=O)CCn2nc(C)cc2C)cc1 -4.3%
O=C(CSc1nnc(Cn2c(=O)sc3ccccc32)n1CCc1ccccc1)N1CCCC1 1.9%
